According to the supplement of paper PMC12669032:
Values without a mark were called inactive.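 Rule for the calls: active = AUC reduced over 20% with Padj below 0.05 in at least 2 of 3 replicates; inactive = otherwise.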

tested on: Bacteroides caccae; assay: growth AUC relative to DMSO control (median of replicates) (fraction); higher = more growth (less inhibition), active = hit call of the paper; conditions: 20 µM; 24 h
In short: (§1)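 Gut bacteria were grown singly in mGAM at 37 °C without oxygen, from OD600 0.05, alongside 20 µM compound in 1% DMSO, and OD600 was read each hour for 24 h. Area under the growth curve was normalised to the median of solvent-only wells per plate, or to row and column medians on the industrial chemical plate. The minimum OD was set to 0 beforehand, and the reported value is the median of three biological replicates grown on separate days.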

| Structure (SMILES) | growth AUC |
| --- | --- |
| c1ccc2c(c1)cc1ccc3cccc4ccc2c1c34 | 0.957 |
| CS(=O)(=O)c1cc(C(F)(F)F)ccc1C(=O)c1cnoc1C1CC1 | 1.08 |
| O=C(NC(=O)c1c(F)cccc1F)Nc1ccc(CO/N=C(\c2ccc(Cl)cc2)C2CC2)cc1 | 0.994 |
| CNC(=O)Oc1cc(C)c(S(C)(=O)=O)c(C)c1 | 1.02 |
| O=C(O)c1ccc(=O)[nH]c1 | 1.02 |
| N#Cc1c[nH]cc1-c1cccc(Cl)c1Cl | 0.819 |
| CCOP(=S)(OCC)SCS(=O)CC (stereo not drawn) | 0.99 |
| CNC(=O)O/N=C/C(C)(C)S(C)(=O)=O | 0.994 |
| COc1nc(NC(C)C)nc(NC(C)C)n1 | 1.04 |
| CC(=O)O.CC(=O)O.CC(=O)O.NC(N)=NCCCCCCCCNCCCCCCCCN=C(N)N | 0.639 (active) |
| OCC1C(CO)C2(Cl)C(Cl)=C(Cl)C1(Cl)C2(Cl)Cl (stereo not drawn) | 0.721 (active) |
| Nc1cc(Cl)cc(C(=O)O)c1Cl | 0.975 |
| N#Cc1nn(-c2c(Cl)cc(C(F)(F)F)cc2Cl)c(N)c1S(=O)C(F)(F)F (stereo not drawn) | 0.964 |
| O=[N+]([O-])c1ccccc1 | 1.01 |

tested on: Bacteroides clarus; assay: as above; conditions: 20 µM; 24 h
In short: as §1

| Structure (SMILES) | growth AUC |
| --- | --- |
| C=CCOC(Cn1ccnc1)c1ccc(Cl)cc1Cl.O=S(=O)(O)O (stereo not drawn) | 0.925 |
| c1ccc(-c2ccccc2)cc1 | 1.03 |
| CCOC(=O)C(SP(=S)(OC)OC)c1ccccc1 (stereo not drawn) | 0.933 |
| Nc1nc(N)nc(Cl)n1 | 1.02 |
| NC(=O)/N=C1/SCCN1Cc1ccc(Cl)nc1 | 0.999 |
| CON(C)C(=O)Nc1ccc(Br)c(Cl)c1 | 0.978 |
| CC(C)C(C(=O)OC(C#N)c1cccc(Oc2ccccc2)c1)c1ccc(OC(F)F)cc1 (stereo not drawn) | 0.956 |
| O=[N+]([O-])c1c(Cl)c(Cl)cc(Cl)c1Cl | 1.01 |
| Clc1ccc(C2(Cn3cncn3)CC(Br)CO2)c(Cl)c1 (stereo not drawn) | 0.982 |
| CC(C)N1C(=O)N(c2ccccc2)CSC1=NC(C)(C)C | 0.902 |
| CNC1=C(c2cccc(C(F)(F)F)c2)C(=O)C(c2ccccc2)O1 (stereo not drawn) | 0.953 |
| CCOP(=S)(OCC)Oc1cc(C)nc(C(C)C)n1 | 1 |
| CCOP(=S)(OCC)SCS(=O)(=O)C(C)(C)C | 0.944 |
| COc1nc(C)nc(NC(=O)NS(=O)(=O)c2ccccc2Cl)n1 | 0.959 |
| CCOP(=S)(OCC)Oc1cnccn1 | 0.963 |
| O=c1[nH]c2c(c(=O)n1C1CCCCC1)CCC2 | 0.944 |
| COC[C@H](C)N(C(=O)CCl)c1c(C)csc1C | 0.983 |
| CC(C)N(C(=O)CCl)c1ccccc1 | 0.969 |
| ClC1=C(Cl)C2(Cl)C(CBr)CC1(Cl)C2(Cl)Cl (stereo not drawn) | 1.02 |
| COC(=O)COc1cc(Cl)c(Cl)cc1Cl | 0.952 |

| Structure (SMILES) | growth AUC |
| --- | --- |
| COP(=S)(OC)Oc1ccc([N+](=O)[O-])c(C)c1 | 0.968 |
| COC(=O)C(C)N(C(=O)c1ccco1)c1c(C)cccc1C (stereo not drawn) | 0.984 |
| Cc1ccc(N(SC(F)(Cl)Cl)S(=O)(=O)N(C)C)cc1 | 1 |
| CCOC(=O)CC(SP(=O)(OC)OC)C(=O)OCC (stereo not drawn) | 0.992 |
| COc1cc(OC)nc(NC(=O)NS(=O)(=O)c2ncccc2C(F)(F)F)n1 | 0.977 |
| c1ccc2c(c1)cc1ccc3cccc4ccc2c1c34 | 0.94 |
| CS(=O)(=O)c1cc(C(F)(F)F)ccc1C(=O)c1cnoc1C1CC1 | 1.01 |
| O=C(NC(=O)c1c(F)cccc1F)Nc1ccc(CO/N=C(\c2ccc(Cl)cc2)C2CC2)cc1 | 0.955 |
| CNC(=O)Oc1cc(C)c(S(C)(=O)=O)c(C)c1 | 0.963 |
| O=C(O)c1ccc(=O)[nH]c1 | 1.01 |
| N#Cc1c[nH]cc1-c1cccc(Cl)c1Cl | 0.9 |
| CCOP(=S)(OCC)SCS(=O)CC (stereo not drawn) | 0.994 |
| CNC(=O)O/N=C/C(C)(C)S(C)(=O)=O | 0.962 |
| COc1nc(NC(C)C)nc(NC(C)C)n1 | 0.993 |
| CC(=O)O.CC(=O)O.CC(=O)O.NC(N)=NCCCCCCCCNCCCCCCCCN=C(N)N | 0.523 (active) |
| OCC1C(CO)C2(Cl)C(Cl)=C(Cl)C1(Cl)C2(Cl)Cl (stereo not drawn) | 0.818 |
| Nc1cc(Cl)cc(C(=O)O)c1Cl | 1.02 |
| N#Cc1nn(-c2c(Cl)cc(C(F)(F)F)cc2Cl)c(N)c1S(=O)C(F)(F)F (stereo not drawn) | 0.881 |
| O=[N+]([O-])c1ccccc1 | 1.02 |
